Data as given in PubChem BioAssay AID902 (National Center for Advancing Translational Sciences (NCATS), 2007).
Screen size: about 130,000 compounds; about 1,900 (1.5%) were called active. Another 5% or so got no clear call; they are omitted. The full list was thinned out, with actives kept by preference. A number with no mark means an inactive call. The call rests on the fitted dose curve; in most records, active means well fitted cell-killing curve with a large enough effect; inconclusive means small, poorly fitted or top-dose-only effect; inactive means no such curve, though single readings can be large or run the other way.

Assay: qHTS Screen for Compounds that Selectively Target Cancer Cells with p53 Mutations: Cytotoxicity of p53ts Cells at the Nonpermissive Temperature; further: nearly all actives have a fitted effect of over 55% in size
Conditions: H1299-p53A138V viability at 39C, ATP luminescence, 24 h; series mostly up to 46.1 µM; activity change, negative = cell killing: at the top concentration
On the % scale 0 is the no-effect control and ±100 the full control effect; potency means the concentration at half of the fitted maximal effect.

Row | Compound | activity change, negative = cell killing | Potency
1 | CC(NC(=O)c1cc(Sc2ccc(F)cc2F)nc2ccccc12)c1ccccc1 (stereo unspecified) | -22.5% | –
2 | COC(=O)c1ccc(C2C(C(=O)Nc3ccccc3)=C(C)Nc3nc4ccccc4n32)cc1 (stereo unspecified) | – | 12.6 µM (active)
3 | Cc1ccc(O)c(NC(=O)CCS(=O)(=O)c2nc(-c3ccc4c(c3)OCO4)cc(C(F)(F)F)n2)c1 | – | 3.16 µM (active)
4 | Cc1ccc(Cl)cc1NC(=O)C1CCCN(c2cnccn2)C1 (stereo unspecified) | -7.25% | –
5 | Cc1cccc(OCC(=O)N(Cc2ccc(C(C)C)cc2)Cc2ccco2)c1C | -28% | –
6 | CCCCc1nn2c(=O)cc(COC(=O)c3ccc(NC(=O)c4ccccc4C)cc3)nc2s1 | -22% | –
7 | COc1ccc(NC(=O)c2c(C)oc3c2CCCC3)cc1 | -9.84% | –
8 | CC(C)c1nc(-c2ccccn2)no1 | -4.4% | –
9 | Cc1ccccc1NC(=O)c1ccccc1 | 2.54% | –
10 | CC(C)c1ccc(NC(=O)c2cc(S(=O)(=O)N3CCc4ccccc4C3)ccc2F)cc1 | – | 31.6 µM (active)
11 | CCCOc1ccc(C2c3c(-c4ccccc4O)n[nH]c3C(=O)N2Cc2cccnc2)cc1 (stereo unspecified) | – | 12.6 µM (active)
12 | Cc1ccc(F)cc1NC(=O)c1cccc(N(C)C)c1 | -15.6% | –
13 | Cn1c(=NC(=O)CSCC(=O)N2CCCCC2)sc2ccccc21 | -4.22% | –
14 | CCOc1ccc(C2C(C(=O)NC)=C(C)Nc3nc4ccccc4n32)cc1OC (stereo unspecified) | 8.77% | –
15 | CCC(CC)c1nn2cc(-c3ccccc3)nc2s1 | – | 6.31 µM (active)
16 | Cc1nnc(C)n1/N=C/c1ccc(C(C)C)cc1 | -10.4% | –

Row | Compound | activity change, negative = cell killing | Potency
17 | O=C(Cn1c(=O)sc2ccccc21)Nc1nc2c(s1)CCCC2 | -3.55% | –
18 | c1ccc(-c2nc(NCc3ccco3)c3ccccc3n2)cc1 | -12.3% | –
19 | O=C(/C=C/c1ccccc1)N1CCN(Cc2cc(=O)n3nc(-c4ccccc4F)sc3n2)CC1 | -9.93% | –
20 | Cc1cccc(NC(=O)c2cc(S(=O)(=O)N3CCC4(CC3)OCCO4)ccc2F)c1 | 5.17% | –
21 | Cn1c(=NC(=O)CSCC(=O)N2CCOCC2)sc2ccccc21 | -8.08% | –
22 | CCC(=O)N1CCc2cc(S(=O)(=O)NCCC(=O)Nc3cccc(C)c3C)ccc21 | -12.6% | –
23 | Cc1ccc2nc(CC(=O)c3ccc4ccccc4c3)c(=O)[nH]c2c1 | 2.32% [at 9.22 µM] | –
24 | COc1cc(CNCCSc2nnnn2C)ccc1OCc1ccc(Cl)cc1Cl | – | 25.1 µM (active)
25 | Cn1c(=O)c2c(-c3ccccc3Br)n(Cc3ccccc3)cc2n(C)c1=O | -12.6% | –
26 | CCOC(=O)C1CCN(c2csc3ccc(C)cc3c2=O)CC1 | -18.6% | –
27 | CN(C(=O)CN1C(=O)CCSc2ccc(S(=O)(=O)N3CCCC3)cc21)c1ccccc1 | -4.63% | –
28 | Cc1c(Cl)cccc1NC(=O)c1noc2c1CCCC2 | -20.5% | –
29 | Cn1c(=O)c2sccc2n2c(CCC(=O)NCc3ccccc3Cl)nnc12 | -15.6% | –
30 | CCc1ccc(-n2nc(C)c3c(C)cc(=O)n(CC(=O)Nc4ccc(F)cc4C)c32)cc1 | -8.83% | –
31 | O=c1oc2cc(O)ccc2cc1-c1ccc(F)cc1 | 7.63% | –
